In PubChem BioAssay (Tox21):
Values joined by “and” are separate entries in the source; they are usually repeats but may differ in a detail not shown here. Equal values may be shown once. Inconclusive results are not listed. Entries that show only a call come without a potency. The source holds several records for some structures; these can differ, active in one and inactive in another. Active and inactive are the calls of the source. Unless noted, calls follow the shape of the dose curve; as a rule, active = well fitted curve in the direction sought with a large enough effect in the repeat runs; inconclusive = weak or mixed curves; inactive = no such curve, though single readings can be large; an effect the other way counts as inactive or inconclusive.

Tests used:
[1] = qHTS assay to identify small molecule agonists of the vitamin D receptor (VDR) signaling pathway - cell viability counter screen (AID 743224); also: nearly all actives have a fitted effect of over 50% in size; also: potency is read from the fitted curve at half-maximal effect
In short: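 CellTiter-Glo viability readout on VDR-bla cells, measured after 16 h of compound treatment at 37C in the same wells.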

[2] = qHTS assay to identify small molecule antagonists of the vitamin D receptor (VDR) signaling pathway - cell viability counter screen (AID 743225); also: nearly all actives have a fitted effect of over 50% in size
In short: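 In this counter screen, VDR-bla HEK 293T cells receive test compound plus 3 nM final calcitriol for 16 h at 37C. Room-temperature steps of 2 h with the beta-lactamase substrate, then 30 min with CellTiter-Glo, precede the luminescence read.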

[3] = qHTS assay to identify small molecule agonists of the NFkB signaling pathway (AID 1159509; active = well fitted curve in the direction sought with a large enough effect in the signal ratio in the repeat runs, not every such curve was filed as active; the % refers to the signal ratio; also: series mostly up to about 61 µM)
In short: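 Beta-lactamase reporter assay run in quantitative high-throughput format on an NF-kB-responsive ME-180 line, with 5 hr compound treatment and a FRET-based blue/green fluorescence readout.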

[4] = qHTS assay to identify small molecule agonists of the NFkB signaling pathway - cell viability counter screen (AID 1159515; calls by dose curve; also: series mostly up to about 61 µM; nearly all actives have a fitted effect of over 55% in size)
In short: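 Tox21 library compounds were tested for cytotoxicity against NFkB-bla ME-180 cells during a 5 hr exposure at 37 C. CellTiter-Glo luminescence served as the viability read-out.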

[5] = qHTS assay to identify small molecule agonists of the endoplasmic reticulum stress response signaling pathway - cell viability counter screen (AID 1159517; calls by dose curve; also: series mostly up to about 61 µM; nearly all actives have a fitted effect of over 50% in size)
In short: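 After overnight attachment, ESRE-bla HeLa cells were treated with Tox21 library compounds for 5 hr. CellTiter-Glo luminescence, read 30 min post-addition at room temperature, reported viability.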

[6] = qHTS assay to identify small molecule antagonists of the retinoid-related orphan receptor gamma (ROR-gamma) signaling pathway - cell viability counter screen (AID 1159520); also: nearly all actives have a fitted effect of over 50% in size
In short: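 Cytotoxicity was read from cellular ATP (CellTiter-Glo luminescence) after 16 hr at 37 C with 1 uM doxycycline induction. The inducer was added 2 hr after compound transfer to Tet-on ROR gamma CHO cells.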

[7] = qHTS assay to identify small molecule agonists of the AP-1 signaling pathway - cell viability counter screen (AID 1159525; calls by dose curve; also: nearly all actives have a fitted effect of over 55% in size)
In short: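 Intracellular ATP by Cell Titer Glo luminescence (30 min, RT) in the same ME-180 AP-1-bla wells after the 5 h compound exposure at 37 °C. Normalised to tetra n-octyl ammonium bromide and DMSO controls.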

[8] = qHTS assay to identify small molecule agonists of the AP-1 signaling pathway (AID 1159526; calls by dose curve)
[9] = qHTS assay to identify small molecule agonists of the RXR signaling pathway - cell viability counter screen (AID 1159529)
In short: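 Viability read-out for the RXR-alpha agonist qHTS: luminescent CellTiter-Glo signal after 30 min at RT. HEK 293T bla reporter cells, 2% charcoal-stripped FBS, 16 hr compound incubation; tetraoctyl ammonium bromide as cytotoxic control.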

[10] = qHTS assay to identify small molecule antagonists of the retinoid acid receptor (RAR) signaling pathway - cell viability counter screen (AID 1159551); also: nearly all actives have a fitted effect of over 35% in size
In short: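 In this counter screen, the RARE-luciferase line C3RL4 was exposed for 6 h at 37 C and 5% CO2 to compounds with retinol at 1 uM final. Cellular ATP, read by luminescence, served as the viability measure.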

[11] = qHTS assay to identify small molecule antagonists of the retinoic acid receptor (RAR) signaling pathway (AID 1159552; also: nearly all actives have a fitted effect of over 50% in size)
In short: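 Using a RARE-driven luciferase construct in C3RL4 cells, retinol at 1 uM final provided the agonist stimulus while compounds were co-applied. After 6 hours at 37 C, luminescence was recorded to flag inhibitors of retinol signaling.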

[12] = qHTS assay to identify small molecule agonists of the retinoic acid receptor (RAR) signaling pathway (AID 1159553)
In short: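 In this cell-based screen, 1,000 C3RL4 cells per well were cultured overnight, dosed with test chemicals in DMSO for 6 hr, and assessed for RARE luciferase luminescence.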

[13] = qHTS assay to identify small molecule antagonists of the estrogen related receptor (ERR) signaling pathway from Tox21 library - cell viability counter screen (AID 1224834); also: nearly all actives have a fitted effect of over 30% in size; also: potency is read from the fitted curve at half-maximal effect
In short: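 Counter screen run in ERR cells (2,000 cells/well): cells pre-incubated 6 h, then treated with compounds for 17.5 h at 37 C. Fluorescence was read 30 min after CellTiter-Fluor addition.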

[14] = molecular target: Luciferin 4-monooxygenase (Photinus pyralis) (UniProt P08659); experiment: qHTS assay to identify small molecule inhibitors of firefly luciferase (AID 1224835); also: series mostly up to about 120 µM; nearly all actives have a fitted effect of over 25% in size
In short: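 Inhibition of purified Photinus luciferase is measured by luminescence. Substrate levels (D-luciferin, ATP) sit at their KM values. Each compound is tested in a concentration series.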

[15] = qHTS assay to identify small molecule agonists of the constitutive androstane receptor (CAR) signaling pathway - cell viability counter screen (AID 1224836); also: nearly all actives have a fitted effect of over 45% in size; also: potency is read from the fitted curve at half-maximal effect
In short: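 Multiplexed viability check: HepG2-CYP2B6-hCAR cells, 15-point compound dosing, 0.75 uM PK11195 final, 23 h at 37 C, CellTiter-Fluor fluorescence.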

[16] = molecular target: Nuclear receptor ROR-gamma (Homo sapiens) (UniProt P51449); experiment: qHTS assay to identify small molecule antagonists of the retinoid-related orphan receptor gamma (ROR-gamma) signaling pathway (AID 1159521; also: nearly all actives have a fitted effect of over 50% in size; also: potency is read from the fitted curve at half-maximal effect)
In short: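 Screening format: cell-based luciferase reporter in CHO cells with doxycycline-inducible RORγ. Compound pre-exposure lasts 2 h, doxycycline is 1 uM final, induction runs 16 h at 37 C, and ONE-Glo luminescence is read.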

[17] = molecular target: Retinoic acid receptor RXR-alpha (Homo sapiens) (UniProt P19793); experiment: qHTS assay to identify small molecule agonists of the RXR signaling pathway (AID 1159527; calls by dose curve; also: nearly all actives have a fitted effect of over 35% in size; also: potency is read from the fitted curve at half-maximal effect)
In short: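 Fluorescence ratio readout (460 vs 530 nm) from GeneBLAzer RXR-alpha HEK 293T cells after 16 hr compound treatment; cells seeded 5 hr beforehand in low-serum, charcoal-stripped medium.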

[18] = qHTS assay to identify small molecule agonists of the endoplasmic reticulum stress response signaling pathway (AID 1159516; active = well fitted activation curve with a large enough effect in the signal ratio in the repeat runs, not every such curve was filed as active; the % refers to the signal ratio)
In short: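 Fluorescence at 460 and 530 nm (405 nm excitation) reports beta-lactamase from an ER stress response element in HeLa cells treated 5 hr at 37 C.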

[19] = qHTS assay to identify small molecule antagonists of the estrogen related receptor (ERR) signaling pathway - cell viability counter screen (AID 1224818); also: series mostly up to about 46 µM
In short: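 Viability of ERR cells, CellTiter-Fluor fluorescence; 17.5 h compound exposure at 37 C, DMSO vehicle; 30 min reagent incubation at 37 C/5% CO2.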

[20] = qHTS assay to identify small molecule antagonists of the estrogen related receptor signaling pathway with the pleiotropic PPARgamma coactivator (PGC) cell viability counter screen (AID 1224822; also: series mostly up to about 46 µM)
In short: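 17.5 h compound treatment of PGC/ERR cells at 37 C; readout CellTiter-Fluor fluorescence; run alongside the PGC/ERR antagonist screen to flag cytotoxic compounds.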

Chain of Luciferin 4-monooxygenase (Photinus pyralis) (P08659 whole entry, looked up): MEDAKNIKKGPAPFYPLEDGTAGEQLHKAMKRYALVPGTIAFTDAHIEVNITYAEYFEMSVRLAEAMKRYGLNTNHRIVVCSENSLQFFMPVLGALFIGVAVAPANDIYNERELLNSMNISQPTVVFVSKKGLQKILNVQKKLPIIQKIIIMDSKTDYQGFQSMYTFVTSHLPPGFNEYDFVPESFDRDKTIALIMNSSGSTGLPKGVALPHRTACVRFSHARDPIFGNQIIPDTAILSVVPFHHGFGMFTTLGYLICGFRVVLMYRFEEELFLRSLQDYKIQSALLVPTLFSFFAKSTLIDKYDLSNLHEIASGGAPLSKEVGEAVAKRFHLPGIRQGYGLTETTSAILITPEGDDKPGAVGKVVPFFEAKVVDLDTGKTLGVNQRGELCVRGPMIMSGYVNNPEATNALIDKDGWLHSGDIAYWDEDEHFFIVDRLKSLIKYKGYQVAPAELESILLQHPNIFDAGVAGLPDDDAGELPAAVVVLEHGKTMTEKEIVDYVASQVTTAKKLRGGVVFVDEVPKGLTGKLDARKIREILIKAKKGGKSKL
Chain of Retinoic acid receptor RXR-alpha (Homo sapiens) (P19793 whole entry, looked up): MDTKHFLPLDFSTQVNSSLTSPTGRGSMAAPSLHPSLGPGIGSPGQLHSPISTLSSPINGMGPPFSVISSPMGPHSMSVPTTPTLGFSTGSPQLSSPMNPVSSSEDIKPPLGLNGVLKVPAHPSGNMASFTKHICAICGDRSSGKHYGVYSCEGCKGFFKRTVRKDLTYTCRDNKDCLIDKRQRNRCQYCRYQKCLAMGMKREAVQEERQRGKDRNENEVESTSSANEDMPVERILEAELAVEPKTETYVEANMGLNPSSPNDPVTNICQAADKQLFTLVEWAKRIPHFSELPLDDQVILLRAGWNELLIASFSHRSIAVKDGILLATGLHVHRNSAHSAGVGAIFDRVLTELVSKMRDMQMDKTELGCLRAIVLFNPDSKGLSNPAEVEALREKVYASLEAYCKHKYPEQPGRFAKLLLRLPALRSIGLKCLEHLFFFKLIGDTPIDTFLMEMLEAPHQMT

SMILES	Potency [1]	outcome [2]	outcome [3]	outcome [4]	outcome [5]	Potency [6]	Potency [7]	outcome [8]	Potency [9]	outcome [10]	Potency [11]	Potency [12]	Potency [13]	Potency [14]	Potency [15]	Potency [16]	Potency [17]	outcome [18]	outcome [19]	outcome [20]
O=C(O)CC(C(=O)O)C(CC(=O)O)C(=O)O (configuration not stated)	inactive	inactive	inactive	inactive	inactive	inactive	inactive	inactive	inactive	inactive	inactive	inactive	inactive	inactive	inactive	–	–	–	–	–
Nc1cc([N+](=O)[O-])ccc1O	inactive	inactive	inactive	inactive	inactive	–	inactive	inactive	inactive	inactive	–	–	48.6 µM (active) and 30.5 µM (active)	inactive	48.6 µM (active)	inactive	inactive and 9.72 µM (active)	–	–	–
ON=C1CCCCC1	inactive and 38.9 µM (active)	inactive	inactive	inactive	inactive	inactive	inactive	inactive	inactive	inactive	inactive	inactive	inactive	inactive	inactive	inactive	–	–	–	–
O=C=NCCCCCCN=C=O	inactive	–	inactive	inactive	inactive	–	inactive	inactive	inactive	inactive	inactive	inactive	inactive	inactive	inactive	26.7 µM (active) and inactive	–	–	–	–
CC1=CCC2CC1C2(C)C (configuration not stated)	inactive	inactive	inactive	inactive	inactive	inactive	inactive	inactive	inactive	inactive	inactive	inactive	inactive	inactive	inactive	inactive	inactive	–	–	–
C[C@H]1C[C@@H]2[C@H]([C@@H](O)C[C@@]3(C)[C@H]2CC[C@]3(O)C(=O)CO)[C@@]2(C)C=CC(=O)C=C12	inactive	–	–	inactive	inactive	inactive	inactive	inactive	inactive	inactive	inactive	inactive	inactive	inactive	inactive	inactive	inactive	inactive	–	–
CC(C)c1ccc(S(=O)(=O)O)cc1	inactive	inactive	inactive	inactive	inactive	inactive	inactive	inactive	inactive	inactive	–	–	inactive	inactive	inactive	inactive	inactive	–	–	–
O=S(=O)(O)c1ccc2ccccc2c1	inactive	inactive	inactive	inactive	inactive	–	inactive	inactive	inactive	inactive	–	–	inactive	inactive	inactive	–	11 µM (active)	–	–	–
C=CCOC(=O)c1ccccc1C(=O)OCC=C	inactive	inactive	inactive	inactive	inactive	inactive	inactive	inactive	inactive	inactive	inactive	inactive	inactive	inactive	inactive	inactive	–	–	–	–
CCCCCCCCCCCCS	inactive	inactive	inactive	inactive	inactive	–	inactive	inactive	inactive	inactive	inactive	inactive	inactive	inactive	inactive	inactive	–	–	–	–
C#CCN(C)Cc1ccccc1	inactive	–	–	inactive	inactive	inactive	inactive	inactive	inactive	inactive	inactive	inactive	inactive	inactive	inactive	–	inactive	inactive	inactive	inactive
CC(=O)CC(=O)Nc1ccccc1	inactive	–	–	inactive	inactive	–	inactive	inactive	inactive	inactive	inactive	inactive	inactive	inactive	inactive	–	inactive	inactive	–	–
